Source: the supplement of paper PMC6555819

Assays:
Test in all cases: PBM binding z-score (relative to random genomic background probes); higher = stronger binding; sequences stand for … in GC…GCGATTGACAGCGTAGAATGAAGG
[1] = test system: PPARg:RXRa DBDmut IVT, anti-RXR (DBD mutation: RXRa K156A/R161A, NR concentration 270 nM, RXRa partner concentration 90 nM)
Outline: (§1)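 Binding buffer was PBS pH 7.4 with 2% milk, 0.02% Triton X-100, 1 mM DTT, 0.2 mg/mL BSA and 0.4 mg/ml salmon testes DNA. In it, ligand-free nuclear receptor dimers were incubated 1 h on custom Agilent 4×180K protein-binding microarrays carrying double-stranded probes. Antibodies against each partner (one per run) detected binding, and z-scores were calculated against random background probes after regression normalization of scanned fluorescence.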

[2] = test system: PPARg:RXRa IVT, anti-PPARg (NR concentration 270 nM, RXRa partner concentration 90 nM)
Outline: as §1

[3] = test system: PPARg DBDmut:RXRa IVT, anti-PPARg (DBD mutation: PPARg1 K132A/R137A, NR concentration 270 nM, RXRa partner concentration 90 nM)
Outline: as §1

[4] = test system: PPARg DBDmut IVT, anti-PPARg (DBD mutation: PPARg1 K132A/R137A, NR concentration 270 nM)
Outline: as §1

[5] = test system: PPARg homodimer (NR concentration 180 nM)
Outline: as §1

[6] = test system: PXR:RXRa (NR concentration 270 nM, RXRa partner concentration 90 nM)
Outline: as §1

[7] = test system: PXR homodimer (NR concentration 270 nM)
Outline: as §1

[8] = test system: RARa:RXR (NR concentration 270 nM, RXRa partner concentration 90 nM)
Outline: as §1

[9] = test system: RARa homodimer (NR concentration 270 nM)
Outline: as §1

[10] = test system: RARb:RXRa (NR concentration 270 nM, RXRa partner concentration 90 nM)
Outline: as §1

[11] = test system: RARb homodimer (NR concentration 270 nM)
Outline: as §1

[12] = test system: RARg:RXRa (NR concentration 270 nM, RXRa partner concentration 90 nM)
Outline: as §1

[13] = test system: RARg homodimer (NR concentration 270 nM)
Outline: as §1

[14] = test system: RXRa DBDmut IVT, anti-RXR (DBD mutation: RXRa K156A/R161A, NR concentration 90 nM)
Outline: as §1

[15] = test system: RXRa homodimer (NR concentration 180 nM)
Outline: as §1

[16] = test system: THRa:RXRa (NR concentration 90 nM, RXRa partner concentration 90 nM)
Outline: as §1

[17] = test system: THRa homodimer (NR concentration 90 nM)
Outline: as §1

[18] = test system: VDR homodimer (NR concentration 270 nM)
Outline: as §1

Sequence	PBM binding z-score [1]	PBM binding z-score [2]	PBM binding z-score [3]	PBM binding z-score [4]	PBM binding z-score [5]	PBM binding z-score [6]	PBM binding z-score [7]	PBM binding z-score [8]	PBM binding z-score [9]	PBM binding z-score [10]	PBM binding z-score [11]	PBM binding z-score [12]	PBM binding z-score [13]	PBM binding z-score [14]	PBM binding z-score [15]	PBM binding z-score [16]	PBM binding z-score [17]	PBM binding z-score [18]
TTACCAAGATGAGCTGAGGTCGTTGATCCAACTC	0.238	0.101	-0.000343	-0.456	0.0396	1.87	0.628	1.35	-0.33	0.279	0.571	0.267	-0.226	0.162	0.858	2.68	1.56	2.02
TCATAGAGGTAAACAGGTGAAAGTCCGTAAGTTA	2.54	2.16	0.176	0.0732	0.143	0.625	-0.208	1.11	0.579	0.861	0.716	0.649	0.356	1.07	1.1	0.843	-0.0526	-0.0713
GCTAGTTGGTCAGTAAAAGGTCCCACACCGGTCG	0.066	0.0788	-0.0613	-0.438	0.327	-0.35	-0.579	0.0824	0.292	0.845	1.08	0.163	0.286	-0.751	-0.112	-0.281	-0.0359	-0.387
TCATATAGCTAAACAGGTGAAAGTCCGTAAGTTA	1.46	0.758	-0.631	0.119	0.0802	0.228	-0.231	0.404	0.0178	0.215	0.282	0.0319	-0.0908	0.797	0.266	0.318	-0.358	0.105
ATACCAAGTTGATCGTGAGGTCGTTGATACTAAC	-0.0424	-0.015	0.231	0.701	1.02	2.78	1.61	1.78	1.04	0.897	1.39	1.26	0.677	1.34	1.08	2.75	2.33	3.08
TAGCCTAGATCATTGGGCCAGTATAGTACGCATC	0.771	0.88	0.335	-0.32	-0.814	-0.775	-0.695	-0.564	-0.292	-1.15	-0.608	-0.554	-0.194	-0.443	-0.398	-0.832	-0.488	-0.283
TCTTGTAAATCAATAGAGGTTAAGAAAGTGCGCT	2.07	0.72	0.946	0.876	0.652	2.65	0.467	1.72	0.812	1.13	1.42	0.907	0.577	1.23	1.46	1.56	0.0458	0.639
CGAACTAGGTCGGAACAGGACAGTGAAGGATGAT	4.12	3.56	0.508	-0.428	-0.2	-0.28	-0.583	0.314	-0.0866	0.543	0.127	0.399	0.643	-0.112	0.169	1.89	-0.442	-0.102
CCAGACAGGTGAAAGGTAACTAAGTCTGGTACGC	1.58	2.54	-0.18	-0.253	0.909	0.819	0.101	1.81	0.324	1.14	0.728	1.08	0.582	-0.0522	1.99	0.784	-0.203	-0.529
CCTAGCAGGCCAATCTGGGTCATTCAAGGCTTGA	3.81	4.05	-1.11	-0.944	0.0423	1.63	-0.53	1.04	-0.337	1.17	2.03	0.777	0.991	0.224	0.619	3.73	0.0402	0.585
ATACCAAGGTGATCGTGGGGTCGTTGATACTAAC	0.765	1.54	0.837	0.583	1.5	3.05	1.11	2.65	0.577	1.33	1.69	2.14	0.593	0.817	2.34	3.15	1.93	2.92
TCTAGTTGGGCACGGAGGTCACACACGACGGGTA	1.69	2.93	1.02	-0.0176	2.73	3.91	0.835	4.24	0.793	3.36	4.1	4.07	3.83	0.548	4.43	3.34	1.83	2.63
TCGAGTTGGTTAGTCGGGGCATTCAGCCAACATA	0.597	0.172	-0.755	-0.529	-0.2	0.148	0.163	0.142	-0.783	0.122	0.0639	-0.34	-0.804	1.41	-0.355	0.331	-0.0261	0.871
AGAACGATGGCACGCTGAGTTGATAGCAGAGTAG	-0.571	-0.274	0.264	-0.833	0.102	-0.552	-0.384	-0.792	-0.387	-0.628	-0.907	-0.162	-0.0451	-0.483	-0.397	-0.632	-1.01	-0.128
TCATGTAGGTAAAGGTGAAAGTCGAACGATATGA	4.4	4.97	1.57	1.56	0.969	0.939	0.207	1.53	0.733	2.05	1.61	1.69	1.37	0.705	1.91	1.28	0.0244	0.443
CGTCAAAGTACAACTAAGGTAACGTAAAGCACGC	0.337	0.863	-0.144	0.398	0.606	0.34	0.247	2.1	0.546	1.34	1.16	1.03	1.21	0.971	0.543	3.77	1.62	0.523
TCTATTAGTTGATTAGGGCAACTGAAACAGCGGA	2.22	1.45	1.14	0.725	-0.0911	0.233	0.247	0.283	0.703	0.768	0.795	0.45	0.804	0.885	0.275	0.533	0.295	0.318
TCGAGTAGGTTAGTCGGGCCATTCAGCCAACATA	1.97	1.9	-0.829	-1.18	-0.154	-0.339	-0.506	-0.314	-1	0.287	-0.0179	-0.285	-0.251	-0.153	-0.135	0.516	-0.252	-0.149
ATCTCTAGGTAACCAAGTTCAGTCAATGCCGAAC	4.07	3.07	0.988	0.947	1.23	2.3	2.93	1.03	1.01	1.34	2	1.22	1.21	1.27	0.744	1.86	1.06	3.43
CAAACTAGGTCAGGAAAGGTCAAAGTCGAATGAC	7.59	8.02	3.96	1.14	6.11	6.57	2.16	6.83	3.88	5.36	5.66	6.84	7.48	1.51	6.81	4.74	1.62	3.13
TAGCCTAGGTCATTCAGGGGCCTGTATAGAAAGC	1.43	2.65	-0.0905	-0.0908	0.863	1.75	-0.488	2.51	-0.792	3.52	2.65	4.31	4.02	1.75	2.48	3.54	0.286	1.04
CAAATTAGGTCAAGGTCAAAGTCGGTTTGTGCCA	8.62	8.52	4.74	1.94	5.8	5.5	3.06	5.77	4.26	5.2	5.11	6.43	7	3.32	6.65	4.42	4.59	4.95
TCAAATAGGTAAAGGTGAAAGTCGAACGATATGA	3.65	3.47	1.88	0.968	2.04	1.17	0.187	1.93	0.988	2.28	1.73	1.78	1.49	1.55	2.33	1.32	-0.328	0.351
CAGCCTAGCTCAGGGCCAGTATAGGAGGAACGTT	-0.913	-0.949	-2.22	-2.03	-1.23	-0.988	-0.337	-1.33	-0.424	-0.591	-0.467	-0.693	-0.422	-0.824	-0.971	-0.848	-0.716	-0.754
ATGTCTAGGTAAAGTTCAGTGAAAGATCGATAGA	1.29	2.46	1.14	1.13	1.69	2.12	1.98	1.13	1.09	2.84	2.59	2.12	2.62	1.25	1.5	1.17	0.000451	2.39
TCTTGTAGACCAATAGAGGTTAAGAAAGTGCGCT	2.08	1.7	0.86	0.346	0.191	3.17	0.469	1.6	0.38	1.01	1.42	0.922	0.638	0.754	1.37	1.66	-0.31	0.345
TCTTCTAGATCAGCAGGTTAAGAAAGCTGGCCAA	1.75	0.956	-0.541	-0.141	-0.0964	0.0261	-0.795	0.252	-0.167	0.235	-0.301	0.12	0.0708	0.571	0.331	0.17	-0.696	-0.431
CCTATTAGTTAACCATAAGGGCAACCGAAGCTCG	0.296	0.65	0.701	0.763	1.71	0.409	0.723	0.812	1.42	1.41	1.66	0.813	1.14	0.665	0.518	1.9	1.31	0.663
AGTCAAAGTTCACTAAGTAACGTAAGATTCAGCT	0.606	2.21	1.04	1.31	1.66	3.63	2.31	2.77	1.23	4.8	3.31	4.63	5.16	4.1	3.9	1.55	-0.0534	3.4
